# Results: PubChem BioAssay AID1053126 (Broad Institute, 2014)
# Potency and affinity values are given separately. Calls of active or inactive are those of the source.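 Rule for the calls: active = cell killing with a fitted half-effect concentration at or below twice the top valid dose; inconclusive = flat curve with 30 to 70 percent drop, or poor fit; inactive = the rest.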
# Test: viability loss in HEK293T kidney cells – cell-based, ATP luminescence, cherry-pick, set 6, cytotoxicity control, dose response (AID 1053126)
# Conditions: CellTiter-Glo ATP luminescence, 72 h; series mostly up to 26 µM
row,Compound,outcome
1,Nc1ccc2ccc3cccc[n+]3c2c1,inactive
2,CC12CC(c3ccccc3O1)C(C(=O)OCc1ccccc1)C(=O)N2 (stereo not drawn),inactive
3,CC(C)OP(=O)(O)NC(=O)c1ccccc1,inactive
